Test results reported in the supplement of paper PMC9492666.

What was measured:
HCC1937 = assay: relative cell viability, compound + RSL3, vs DMSO (fraction of DMSO control); higher = less growth inhibition; details: 72 h
MDA-MB-231 = assay: as above; details: 72 h
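Further: breast cancer cell viability read out with the CCK-8 kit after co-treatment of each compound with the ferroptosis inducer RSL3.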

Structure (SMILES)	relative cell viability (HCC1937)	relative cell viability (MDA-MB-231)
COc1ccc(/C=C/c2cc(O)cc(O[C@@H]3O[C@H](CO)[C@@H](O)[C@H](O)[C@H]3O)c2)cc1 [Deoxyrhapontin] + COC(=O)c1ccc([C@H]2c3[nH]c4ccccc4c3C[C@H](C(=O)OC)N2C(=O)CCl)cc1 [RSL3]	0.532	0.693
O=S(=O)(c1ccccc1)N(CC(F)(F)F)c1ccc(C(O)(C(F)(F)F)C(F)(F)F)cc1 + COC(=O)c1ccc([C@H]2c3[nH]c4ccccc4c3C[C@H](C(=O)OC)N2C(=O)CCl)cc1 [RSL3]	0.36	0.638
CCC(=O)O[C@]1(C(=O)SCF)[C@H](C)C[C@H]2[C@@H]3C[C@H](F)C4=CC(=O)C=C[C@]4(C)[C@@]3(F)[C@@H](O)C[C@@]21C [Fluticasone propionate] + COC(=O)c1ccc([C@H]2c3[nH]c4ccccc4c3C[C@H](C(=O)OC)N2C(=O)CCl)cc1 [RSL3]	0.751	0.566
CN1c2ccccc2C(=O)Nc2cnc(Nc3ccc(N4CCC(O)CC4)cc3)nc21 + COC(=O)c1ccc([C@H]2c3[nH]c4ccccc4c3C[C@H](C(=O)OC)N2C(=O)CCl)cc1 [RSL3]	0.206	0.375
Cc1cc(SCc2sc(-c3ccc(C(F)(F)F)cc3)nc2C)ccc1OCC(=O)O + COC(=O)c1ccc([C@H]2c3[nH]c4ccccc4c3C[C@H](C(=O)OC)N2C(=O)CCl)cc1 [RSL3]	0.339	0.554
CC(C)(Oc1ccc(Cl)cc1)C(=O)O [Clofibric acid] + COC(=O)c1ccc([C@H]2c3[nH]c4ccccc4c3C[C@H](C(=O)OC)N2C(=O)CCl)cc1 [RSL3]	0.956	0.603
